29 compounds from the supplement of paper PMC6522484 can be followed below.

Assay [1] relates to DLD1. Description: cell viability (CellTiter-Glo) relative to plate median (fraction of plate median); higher = more viable cells. The settings on record: 5 µM; treatment time 24 h; reporter: 7TFP. An outline of the steps: (§1)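 Luminescence, normalised well by well to the plate median, is tabulated as a mean of independent replicates. There were two replicates, run on colorectal cancer lines stably transduced with lentiviral TCF/Wnt firefly luciferase reporters and dosed with library compounds at a final 5 µM for 24 h. Readouts were firefly luciferase or CellTiterGlo on parallel plates.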
(In general: In ATP-based viability assays light output follows the ATP content of the culture.)

Another assay has as its system HCT116. The description is as above. Conditions: 5 µM; treatment time 24 h; reporter: TCF4/Wnt. In a few lines:
as §1

The subject of assay [2] is SW480. Described as above. The settings on record: 5 µM; treatment time 24 h; reporter: 7TFP. An outline of the steps: as §1
The test system of assay [3] is DLD1. Description: TCF/Wnt firefly luciferase reporter signal relative to plate median (fraction of plate median); higher = higher Wnt reporter signal. Conditions: 5 µM; treatment time 24 h; reporter: 7TFP. In a few lines: as §1
(A reporter such as luciferase makes a cellular process visible.)

For assay [4], the system named is SW480. The description is as above. Conditions: 5 µM; treatment time 24 h; reporter: 7TFP. An outline of the steps:
as §1

Several values for one entry are separate records, joined by “and”; a condition that tells them apart may be missing. Identical values can stand only once. ± gives the standard deviation of the averaged measurements.

For the compound `CN(C)CC[C@@H](c1ccc(Cl)cc1)c1ccccn1`, the cell viability was 1.01 and 0.901 with DLD1 [1]; 0.96 and 1.04 in the assay with HCT116; 0.968 and 1.01 with SW480 [2]. In addition, the “TCF/Wnt firefly luciferase reporter signal” value is 0.862 and 1.08 in the assay with DLD1 [3]; 0.778 and 1.05 in the assay on SW480 [4].
In the case of `NCCc1ccc(O)c(O)c1`, the cell viability with DLD1 [1] is 0.922 and 1; with HCT116, 1.05 and 1.1; with SW480 [2] it was 0.998 and 0.98. Moreover, the “TCF/Wnt firefly luciferase reporter signal” value in the assay on DLD1 [3] was 1.01 and 1.02; in the assay on SW480 [4] it was 0.963 and 0.967.
`COc1ccc2c(c1)OCC(Cc1ccc(OC)c(O)c1)C2=O` (stereo not given): the values for the cell viability with DLD1 [1], in the assay with HCT116 and with SW480 [2] were 0.937 ± 0.0099, 0.847 ± 0.043 and 1.09 ± 0.035, respectively. Further, the “TCF/Wnt firefly luciferase reporter signal” value in the assay with DLD1 [3] was found to be 0.707 ± 0.13; with SW480 [4] it was 0.883 ± 0.047.
As to `C[C@@H]1NC(=O)[C@@H](N)CNC(=O)[C@H](C2CCNC(=N)N2)NC(=O)/C(=C/NC(N)=O)NC(=O)[C@H](CNC(=O)CC(N)CCCN)NC1=O.N=C1NCC[C@H]([C@@H]2NC(=O)/C(=C/NC(N)=O)NC(=O)[C@H](CNC(=O)C[C@@H](N)CCCN)NC(=O)[C@H](CO)NC(=O)[C@@H](N)CNC2=O)N1`, the cell viability with DLD1 [1] stood at 1.03 ± 0.052; in the assay on HCT116 it was 0.993 ± 0.081; in the assay on SW480 [2], 0.996 ± 0.076. Besides, the “TCF/Wnt firefly luciferase reporter signal” value with DLD1 [3] came to 0.816 ± 0.0071; with SW480 [4], 0.871 ± 0.093.
The matching figures for `Nc1nc(N)c2nc(-c3ccccc3)c(N)nc2n1`: 0.843 ± 0.047, 0.898 ± 0.0042, 0.956 ± 0.037, 1.11 ± 0.085 and 1.05 ± 0.028.
On to `COc1ccc2c(=O)c(-c3cc4c(cc3OC)OCO4)coc2c1`, for which the cell viability came to 0.995 ± 0.093 with DLD1 [1], 1.01 ± 0.053 with HCT116 and 1.04 ± 0.035 in the assay with SW480 [2]. Also, the “TCF/Wnt firefly luciferase reporter signal” value in the assay with DLD1 [3] was 1.03 ± 0.042; with SW480 [4], 1.14 ± 0.014.
As for `C[C@@H]1NC(=O)[C@H](Cc2ccccc2)NC1=O` [cyclo(alanylphenylalanyl)], the cell viability with DLD1 [1] stood at 1 ± 0.053; in the assay with HCT116, 0.997 ± 0.17; in the assay with SW480 [2], 0.96 ± 0.025. Besides, the results for the “TCF/Wnt firefly luciferase reporter signal” value in the assay on DLD1 [3] and in the assay on SW480 [4] were 0.987 ± 0.12 and 1.04 ± 0.014, respectively.
The matching figures for `C[C@]12CC[C@@H]3c4ccc(O)cc4CC[C@H]3[C@@H]1C[C@@H](O)[C@@H]2O`: 1.03 ± 0.035, 1.05 ± 0.057, 1 ± 0.035, 1.07 ± 0.085 and 1.16 ± 0.071.
Consider `CCCCNc1ccc(C(=O)OCCN(C)C)cc1`, for which the cell viability amounted to 1.04 ± 0.042 with DLD1 [1], 1.12 ± 0.085 in the assay with HCT116 and 1.02 ± 0.035 in the assay with SW480 [2]. Also, the “TCF/Wnt firefly luciferase reporter signal” value in the assay on DLD1 [3] was 1.1 ± 0.035; with SW480 [4], 0.973 ± 0.0085.
As for `Nc1c2c(nc3ccccc13)CCCC2`, the cell viability with DLD1 [1] was found to be 1.04; with HCT116, 0.997 ± 0.018; with SW480 [2], 0.946 ± 0.014. Moreover, the “TCF/Wnt firefly luciferase reporter signal” value was found to be 0.999 ± 0.016 in the assay on DLD1 [3] and 0.943 ± 0.015 in the assay on SW480 [4].
`COc1ccc2c(c1)OC/C(=C/c1ccc(O)c(O)c1)C2=O`: the cell viability came to 0.99 ± 0.043 in the assay with DLD1 [1], 1.01 ± 0.021 in the assay on HCT116 and 0.986 ± 0.035 with SW480 [2]. Moreover, the entries for the “TCF/Wnt firefly luciferase reporter signal” value in the assay on DLD1 [3] and in the assay on SW480 [4] were 0.944 ± 0.033 and 1.09 ± 0.078, respectively.
For `COc1cc(O)c2c(c1)C(=O)c1cc3c(c(OC)c1C2=O)[C@@H]1CCO[C@@H]1O3` [Aversin], the cell viability with DLD1 [1] amounted to 1.24 ± 0.17; in the assay with HCT116 it was 1.18 ± 0.021; in the assay on SW480 [2] it was 1.12 ± 0.021. The “TCF/Wnt firefly luciferase reporter signal” value in the assay with DLD1 [3] worked out at 0.95 ± 0.059; in the assay with SW480 [4], 1.02 ± 0.16.
Take `NC(CO)C(=O)NNCc1ccc(O)c(O)c1O` (stereo not given): the figures for the cell viability with DLD1 [1], with HCT116 and in the assay on SW480 [2] were 1.03 ± 0.028, 1.07 ± 0.13 and 1.02 ± 0.021, respectively. Besides, the “TCF/Wnt firefly luciferase reporter signal” value is 1.07 ± 0.021 in the assay with DLD1 [3] and 1.08 ± 0.021 with SW480 [4].
Consider `Nc1c2c(nc3ccccc13)CCCC2O` (stereo not given), for which the cell viability is 1.01 ± 0.018 in the assay with DLD1 [1], 1.12 ± 0.028 in the assay with HCT116 and 0.954 ± 0.021 in the assay on SW480 [2]. The entries for the “TCF/Wnt firefly luciferase reporter signal” value in the assay on DLD1 [3] and with SW480 [4] were 0.932 ± 0.016 and 0.931 ± 0.03, respectively.
The matching figures for `Cc1cc(O)c(C)c(O)c1C(=O)O`: 1 ± 0.05, 0.927 ± 0.0085, 0.996 ± 0.021, 0.792 ± 0.36 and 0.949 ± 0.23.
`CCCc1cc(C(N)=S)ccn1`: the cell viability came out at 0.972 ± 0.022 in the assay with DLD1 [1], 1.05 ± 0.021 in the assay on HCT116 and 0.976 ± 0.063 with SW480 [2]. Further, the entries for the “TCF/Wnt firefly luciferase reporter signal” value with DLD1 [3] and with SW480 [4] were 1.015 ± 0.0071 and 1.04 ± 0.021, respectively.
For `Oc1c(Cl)cc(Cl)cc1Sc1cc(Cl)cc(Cl)c1O` the same measures were 1.03 ± 0.058, 1.01 ± 0.022, 0.99 ± 0.043, 0.979 ± 0.059 and 0.959 ± 0.048.
The matching figures for `CCOC(=O)c1ccc(O)cc1`: 0.925 ± 0.019, 0.89 ± 0.056, 1.004 ± 0.0078, 1.01 and 0.998 ± 0.059.
The matching figures for `COc1ccc(C(C)=O)c(OC)c1`: 0.971 ± 0.056, 0.963 ± 0.15, 0.9765 ± 0.00071, 0.864 ± 0.044 and 1.03 ± 0.16.
Regarding `CN(N=O)C(=O)N[C@H]1C(O)O[C@H](CO)[C@@H](O)[C@@H]1O` (mixture of isomers), the cell viability came out at 0.999 ± 0.03 in the assay with DLD1 [1], 1.03 ± 0.064 in the assay on HCT116 and 1.08 ± 0.021 in the assay on SW480 [2]. Besides, the “TCF/Wnt firefly luciferase reporter signal” value in the assay with DLD1 [3] amounted to 0.962 ± 0.15; in the assay with SW480 [4], 1.005 ± 0.0071.
The matching figures for `COc1ccc(/C=C/C(=O)O)cc1OC`: 1.02 ± 0.045, 1.06 ± 0.16, 0.951 ± 0.083, 1.01 ± 0.021 and 0.984 ± 0.021.
The matching figures for `CC(=O)OCC(=O)[C@@]1(O)CC[C@H]2[C@@H]3CCC4=CC(=O)C=C[C@]4(C)[C@H]3[C@@H](O)C[C@@]21C`: 0.992 ± 0.04, 0.864 ± 0.1, 0.936 ± 0.0042, 1.08 ± 0.11 and 1.11 ± 0.092.
For `N[C@H](Cc1ccccc1)C(=O)O` the same measures were 1.03 ± 0.066, 1.07 ± 0.064, 1.01 ± 0.078, 1.17 ± 0.05 and 1 ± 0.15.
Take `COc1cc2occ(-c3ccccc3)c(=O)c2c(OC)c1C`: the cell viability was determined as 0.982 ± 0.015 in the assay on DLD1 [1], 1 ± 0.025 with HCT116 and 0.958 ± 0.021 in the assay with SW480 [2]. Further, the “TCF/Wnt firefly luciferase reporter signal” value in the assay with DLD1 [3] was 1.15 ± 0.16; in the assay on SW480 [4], 1.12 ± 0.05.
The matching figures for `CC1=NN(c2ccccc2)C(=O)C1`: 1.03 ± 0.054, 0.921 ± 0.021, 1.03 ± 0.06, 0.979 ± 0.14 and 1.01 ± 0.025.
For `OC(CCN1CCCC1)(c1ccccc1)C1CCCCC1` (stereo not given), the cell viability with DLD1 [1] is 1.03; in the assay with HCT116 it was 1.01 ± 0.043; in the assay on SW480 [2], 1.03 ± 0.054. The figures for the “TCF/Wnt firefly luciferase reporter signal” value in the assay with DLD1 [3] and in the assay on SW480 [4] were 1.12 ± 0.15 and 0.981 ± 0.017, respectively.
As for `CCCCNS(=O)(=O)c1ccccc1` [N-butylbenzenesulphonamide (AB2)], the cell viability was 0.978 ± 0.19 with DLD1 [1], 1 ± 0.022 in the assay on HCT116 and 0.964 ± 0.052 in the assay on SW480 [2]. Also, the entries for the “TCF/Wnt firefly luciferase reporter signal” value in the assay on DLD1 [3] and with SW480 [4] were 0.908 ± 0.13 and 0.919 ± 0.14, respectively.
With `C[C@@H]1CC[C@H]2[C@](C)(CO)[C@@H](O)CC[C@]2(C)[C@@]12CC[C@@](CO)(CCO)O2`, the cell viability with DLD1 [1] stood at 0.994 ± 0.052; with HCT116, 1.02 ± 0.049; in the assay with SW480 [2], 0.9945 ± 0.0078. In addition, the “TCF/Wnt firefly luciferase reporter signal” value in the assay with DLD1 [3] was 1.01 ± 0.043; in the assay with SW480 [4] it was 1.02 ± 0.014.
Regarding `CC(=O)OCC1=C(C(=O)O)N2C(=O)[C@@H](NC(=O)Cc3cccs3)[C@H]2SC1`, the cell viability with DLD1 [1] was 1.05 ± 0.021; with HCT116, 1.06 ± 0.021; in the assay with SW480 [2], 1.03 ± 0.028. For the same compound, the results for the “TCF/Wnt firefly luciferase reporter signal” value in the assay with DLD1 [3] and in the assay on SW480 [4] were 0.953 ± 0.016 and 1 ± 0.028, respectively.
